Screening results deposited in PubChem BioAssay by National Center for Advancing Translational Sciences (NCATS).
RXFP1 agonist: agonists of human relaxin receptor RXFP1; Q9HBX9; HEK293T-RXFP1 cAMP TR-FRET, 30 min; response scale: percent of porcine relaxin response, buffer zero; 0.3% of 370,000 active; AID 2676; Potency, µM (series often up to 57.5 µM), without a hit: at the highest dose activation, actives largely listed as activators; active = well fitted activation curve with a large enough effect; inconclusive = small, poorly fitted or top-dose-only effect; note: potency is the fitted concentration of half-maximal effect; % is set by controls: 0 for no effect and ±100 for the full control effect; nearly all actives have a fitted effect of over 60% in size
Target sequence (Q9HBX9 whole entry, looked up): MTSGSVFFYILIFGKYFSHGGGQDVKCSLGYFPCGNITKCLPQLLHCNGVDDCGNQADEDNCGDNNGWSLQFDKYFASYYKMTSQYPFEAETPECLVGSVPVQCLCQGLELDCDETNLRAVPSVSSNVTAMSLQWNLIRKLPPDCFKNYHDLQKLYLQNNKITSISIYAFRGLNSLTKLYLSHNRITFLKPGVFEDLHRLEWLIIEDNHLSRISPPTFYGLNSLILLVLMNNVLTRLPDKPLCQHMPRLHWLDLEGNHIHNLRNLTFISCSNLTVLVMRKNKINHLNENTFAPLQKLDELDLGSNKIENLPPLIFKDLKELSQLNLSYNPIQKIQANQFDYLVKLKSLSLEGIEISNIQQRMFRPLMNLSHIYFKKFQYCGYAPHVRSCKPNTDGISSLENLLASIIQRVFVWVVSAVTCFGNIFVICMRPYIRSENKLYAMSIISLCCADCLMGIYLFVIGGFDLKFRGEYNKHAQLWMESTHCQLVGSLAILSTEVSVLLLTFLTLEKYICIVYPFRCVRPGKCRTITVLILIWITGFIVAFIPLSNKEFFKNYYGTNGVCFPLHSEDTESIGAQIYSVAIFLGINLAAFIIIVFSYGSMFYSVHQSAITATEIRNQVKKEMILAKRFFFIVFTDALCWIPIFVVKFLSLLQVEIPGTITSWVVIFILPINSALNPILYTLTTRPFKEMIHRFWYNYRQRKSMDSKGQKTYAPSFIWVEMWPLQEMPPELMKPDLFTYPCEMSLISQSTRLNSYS
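Agonist response is measured as cAMP accumulation in an RXFP1-transfected HEK293T line under PDE4 inhibition. Values are scaled between buffer-only and 29 nM porcine relaxin, and EC50s come from standard Hill equation fits.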
gsp antag: gsp mutant antagonism | gsp-mutant cells, cAMP HTRF, 30 min | Potency, µM (highest dose often 76.9 µM), for the others: at the highest dose activity change, negative = inhibition, hits mostly inhibitors | 0.4% of 340,000 active; calls by dose curve; cell line not stated here;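 note: intracellular cAMP measured with PDE inhibitor Ro 20-1724 present during compound exposure; potency is the fitted concentration of half-maximal effect; % is set by controls: 0 for no effect and ±100 for the full control effect; nearly all actives have a fitted effect of over 65% in size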
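HTRF cAMP read-out (cAMP-d2 plus anti-cAMP antibody-K in lysis buffer, 30 min RT). Before lysis, cells are exposed to compounds with […] for 30 min at 37C in DPBS containing Ca/Mg, BSA and Tween 20.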
gsp ag: agonists of gsp mutant (McCune-Albright syndrome) | 0.13% of 340,000 active | Potency, µM (top dose mostly 76.9 µM), for inactives: at the top dose activation (cAMP increase), most hits filed as activators | gsp mutant cells, cAMP HTRF, 30 min; active = well fitted activation curve with a large enough effect; inconclusive = small, poorly fitted or top-dose-only effect, or another doubt; inactive = no such curve, though single readings can be large or run the other way; cell line not stated here;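 note: phosphodiesterase inhibitor Ro 20-1724 added with compounds to block cAMP breakdown; potency is the fitted concentration of half-maximal effect; nearly all actives have a fitted effect of over 60% in size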
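Cells in DMEM/10% FBS with G418 were pretreated with compounds in DMSO plus […] (300 uM stock) for 30 min at 37C. cAMP was measured by HTRF (cAMP-d2 plus anti-cAMP antibody-K) after 30 min at room temperature.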
RXFP1 antagonist: RXFP1 (human) relaxin receptor antagonism. Q9HBX9. activity change, negative = inhibition, % at 57.5 µM. AID 1259400. HEK293-RXFP1, relaxin-stimulated cAMP HTRF, 30 min; hits give low values. 0.59% of 350,000 active;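 active = activity change of -60% or lower, but not beyond a set lower limit; inconclusive = change between -60% and -40%, or beyond the set limit; inactive = change above -40%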; note: % is set by controls: 0 for no effect and ±100 for the full control effect
pAkt inh: Akt phosphorylation inhibition; Neuro2A IGF-stimulated pAkt S473 HTRF, 20 min; hits give low values; activity change, % for hits at 50 µM; 0.32% of 360,000 active; in the data active = activity change below about -80%; inconclusive = mostly about -51% to -80%; note: % is set by controls: 0 for no effect and ±100 for the full control effect
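Neuro2A cells in DMEM with 0.5% FBS, overnight at 37 deg C, given compound at single 50 µM final, then IGF (6 nM final) for 20 min at 37 deg C. Lysed; phospho-Akt Ser473 by HTRF after 24 h, 665/615 ratio.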
Starred values were filed as active, the others as inactive; i = inactive; ? = inconclusive; . = no result given; [ ] = remark or other dose. Sampled rows, rich in hits. Any-hit rate of the full collection: about 1.3%.

SMILES | RXFP1 agonist | gsp antag | gsp ag | RXFP1 antagonist | pAkt inh
Cc1nnnn1/C(=C\c1ccccc1)C(=O)OCC(=O)Nc1ccc(Cl)cc1F | 1% | 34% | 20% | -64* | i
COc1cccc(CNC(=O)c2oc3c(c2C)-c2nn(Cc4cccc(Cl)c4)cc2CC3)c1 | 0% | . | . | -118* | .
COc1ccc(N(Cc2ccccc2)C(=O)c2nc(S(C)(=O)=O)ncc2Cl)cc1 | 0% | . | . | ? | .
CC(C)c1ccc(/C=N/n2c(COc3ccccc3)n[nH]c2=S)cc1 | 3% | ? | 26% | -61* | i
Cc1cc(C)c(C)c(OCC(=O)Nc2ccc(S(=O)(=O)Nc3nc(C)cc(C)n3)cc2)c1 | 7% | . | . | -14 | .
CC1C(=O)N2CCCc3cc(S(=O)(=O)NCCc4ccccc4)cc1c32 (stereo not given) | 2% | -2% | ? | -12 | i
Cc1cccc(NC(=O)C2CCCN(C(=O)Nc3ccccc3)C2)c1C (stereo not given) | 0% | -2% | -2% | -4 | -110%*
O=C(CCS(=O)(=O)c1nc(-c2cccs2)cc(C(F)(F)F)n1)Nc1ccc(F)c(Cl)c1 | 0% | . | . | -60* | .
CCOC(=O)c1c(C)[nH]c(C(=O)OCC(=O)NC2CCS(=O)(=O)C2)c1C (stereo not given) | 3% | 9% | 5% | 3 | -112%*
COc1ccc(/C=C2\CC/C(=C\c3ccc(OC)c(OC)c3)C2=O)cc1OC | 0% | 2% | -64% | -14 | i
CCN=c1scc(-c2cccs2)n1/N=C/c1cc(OC)ccc1O | 0% | ? | 16% | -2 | i
CCOC(=O)N1CCN(C(=O)c2cc3cc(F)ccc3[nH]2)CC1 | 1% | 5% | -7%[15.4 µM] | -1 | i
Cc1[nH]n(-c2ccccc2)c(=O)c1C(c1ccc(O)c([N+](=O)[O-])c1)c1c(C)[nH]n(-c2ccccc2)c1=O | . | 11µM* | 8% | -10 | i
O=C(CS(=O)(=O)c1nc(-c2ccc(Cl)cc2)cn1-c1ccccc1)Nc1ccc(F)cc1F | -3% | . | . | -64* | .
N#Cc1c(-c2ccco2)nc(SCc2ccc(F)cc2)[nH]c1=O | 25µM* | 22% | ? | 25 | .
CCN(CC)S(=O)(=O)c1ccc2c(c1)N(CC(=O)Nc1cccnc1Cl)C(=O)CO2 | 13µM* | 13% | ? | 8 | i
N#Cc1c(-c2ccccc2)nc(SCC(=O)Nc2nnc(C(F)(F)F)s2)[nH]c1=O | 18µM* | 1% | ? | 22 | i
CCCC1C2C(=O)N(c3ccccc3)C(=O)C2ON1c1ccccc1 (stereo not given) | 2% | -6% | -10% | 4 | i
Cc1c(C(=O)OCc2ccccc2)[nH]c2c1C(=O)CC(c1ccc(N(C)C)cc1)C2 (stereo not given) | 0% | . | . | 3 | .
Cn1c(=O)c([N+](=O)[O-])c(Cl)c2ccccc21 | 2% | 28µM* | -2%[15.4 µM] | -80* | i
CC1CCCN(S(=O)(=O)c2ccc3c(c2)n(C)c(=O)c(=O)n3C)C1 (stereo not given) | 6% | 50µM* | 14% | 8 | i
CCN(CC)CCCN1C(=O)C(O)=C(C(=O)c2cc3ccccc3o2)C1c1ccccn1 (stereo not given) | ? | 11% | ? | 1 | -95%*
C=C(C)COc1ccc(-c2[nH]ncc2-c2ccc(OC)cc2)c(O)c1 | 3% | -13% | -25% | -64* | i
COC(=O)c1c(C)[nH]c(C(=O)C(C)OC(=O)C2CC(=O)N(c3ccc(C)cc3)C2)c1C (stereo not given) | 0% | 40µM* | 28% | -11 | i
Cc1cc(C)n(-c2cc(C(C)(C)C)nc3c(-c4ccc(Cl)cc4)cnn23)n1 | 0% | -6% | -49% | -10 | i
SMILES | RXFP1 agonist | gsp antag | gsp ag | RXFP1 antagonist | pAkt inh
COc1ccc(/C(C)=N/NC(=S)NCCc2ccccc2)c(O)c1 | 1% | -17% | 3%[15.4 µM] | -62* | i
Cc1ccc(C(=O)Nc2ncc([N+](=O)[O-])s2)cc1 | 1% | 25µM* | 7% | -15 | i
COc1ccc(CCNC(=O)c2[nH]c(C)c(C(C)=O)c2C)cc1OC | 1% | 1% | ? | -16 | i
CC1(C)CC2(CC(c3ccccc3F)c3ccc(O)c(O)c3O2)NC(=S)N1 (stereo not given) | -1% | -5% | 14%[15.4 µM] | -76* | i
CC(=O)N1CCc2cc(S(=O)(=O)NCCC(=O)N3CCc4ccccc4C3)ccc21 | 0% | 40µM* | 13% | 1 | i
Cc1ccc(NS(=O)(=O)c2cccc(C(=O)NNC(=O)c3cccn3C)c2)c(C)c1 | 0% | 2% | 13%[15.4 µM] | -3 | i
O=C(NC1CC1)c1sc2cc(Cl)ccc2c1Cl | 0% | -11% | 3%[15.4 µM] | -8 | i
Cc1cccc(-n2c(-c3ccco3)n[nH]c2=S)c1 | 30% | 15% | 6.3µM* | 9 | i
Nc1ncc(S(=O)(=O)Nc2ccc(F)cc2F)cn1 | 6% | . | . | -7 | .
O=C(CCCCCNc1nc(=S)[nH]c2ccccc12)NCCc1c[nH]c2ccccc12 | 5% | 0% | ? | . | i
COc1cc(S(=O)(=O)NCCc2c(C)[nH]c3ccc(C)cc23)ccc1Br | -1% | . | . | -10 | .
COc1ccc(Nc2nnc(-c3ccc(O)cc3)c3ccccc23)cc1 | 3% | 25µM* | -1% | -6 | i
CCOC(=O)CN(C(=O)CNC(=O)c1ccco1)C(C(=O)NC1CCCCC1)c1cccs1 (stereo not given) | -4% | -6% | 1% | -3 | i
Cc1ccc(C)c(NC(=O)c2cc(S(=O)(=O)N3CCCCC3)ccc2N2CCOCC2)c1 | -1% | ? | 21% | -1 | i
CCCN1C(=O)/C(=C/c2c(NCCCOCC)nc3c(C)cccn3c2=O)SC1=S | 1% | 3% | -2% | 5 | i
CCOC(=O)c1c(C)[nH]c(C(=O)OCC(=O)N2c3ccccc3CC2C)c1C (stereo not given) | 1% | -19% | 21% | 6 | i
CC1=C(C(=O)OC2CCCC2)C(c2ccc(F)cc2F)CC(=O)N1 (stereo not given) | -3% | . | . | . | .
CCOC(=O)c1cc(-c2ccccc2)sc1NC(=O)CN1C(=O)c2ccccc2C1=O | . | -6% | -4% | -3 | i
Cc1ccc(CCn2c3c(c4cc(Cl)ccc42)CN(C)CC3)cn1 | . | . | . | -16 | .
COc1c(OC(C)=O)ccc(/C=C/c2ccc3ccccc3n2)c1[N+](=O)[O-] | 2% | 25µM* | -25% | -33 | i
Cc1ccc(-c2cn(-c3cccc(Cl)c3)c(S(=O)(=O)CC(=O)Nc3ccccc3F)n2)cc1 | 4% | . | . | -64* | .
Oc1ccc(Oc2ccc3c(C(F)(F)F)cc(C(F)(F)F)nc3n2)cc1 | 0% | ? | 14% | -32 | -116%*
C[C@H](CN1CCCC1)C(=O)c1ccc(C(F)(F)F)cc1 | . | . | . | 8 | .
COc1cccc(NC(=O)Nc2nc(-c3ccc(OC)c(OC)c3)cs2)c1 | 12% | -19% | ? | -62* | i
COc1ccc(CCNC(=O)c2ccc(-c3ccc([N+](=O)[O-])cc3)o2)cc1OC | 3% | 32µM* | 0% | 4 | i
O=C(CN1CCCCC1)N1CCCc2c1c(=O)oc1ccc(OCc3ccccc3)cc21 | 1% | -11% | -15% | -6 | -119%*
COc1ccc(-c2cc(=O)c3cc(OC)ccc3[nH]2)cc1 | 0% | -2% | . | . | i
Cc1cc(C)c2oc(-c3cccc(NC(=O)COc4ccc([N+](=O)[O-])cc4)c3)nc2c1 | 1% | . | . | -3 | .
O=C(c1ccc2snnc2c1)N1CCCCC1 | 3% | 8% | 16% | 3 | i
